According to PubChem BioAssay (Tox21):
Values joined by “and” are separate entries in the source; they are usually repeats but may differ in a detail not shown here. Identical values can stand only once. Results filed as inconclusive are left out. Active and inactive are the calls of the source. Calls follow the shape of the dose curve; as a rule, active = well fitted inhibition curve with a large enough effect in the repeat runs; inconclusive = weak or mixed curves; inactive = no such curve, though single readings can be large or run the other way.

Target: Cytochrome P450 2C9 (Homo sapiens) (UniProt P11712)
Sequence (P11712 whole entry, looked up): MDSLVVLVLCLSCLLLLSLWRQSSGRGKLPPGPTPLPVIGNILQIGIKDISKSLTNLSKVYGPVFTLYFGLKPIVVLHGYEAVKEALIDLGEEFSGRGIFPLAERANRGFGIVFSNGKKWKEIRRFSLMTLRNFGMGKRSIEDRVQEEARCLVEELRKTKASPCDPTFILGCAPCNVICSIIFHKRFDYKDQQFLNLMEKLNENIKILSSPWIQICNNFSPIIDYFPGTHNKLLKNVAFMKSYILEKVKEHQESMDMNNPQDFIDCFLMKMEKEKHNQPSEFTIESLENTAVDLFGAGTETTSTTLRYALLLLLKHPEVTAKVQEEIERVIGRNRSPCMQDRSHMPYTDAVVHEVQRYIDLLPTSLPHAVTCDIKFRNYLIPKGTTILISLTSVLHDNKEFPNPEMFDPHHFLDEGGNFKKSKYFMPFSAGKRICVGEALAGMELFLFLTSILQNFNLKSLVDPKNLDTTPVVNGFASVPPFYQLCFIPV
Assay: Cytochrome P450 Family 2 Subfamily C Member 9 (CYP2C9) small molecule antagonists: luciferase reporter qHTS assay (AID 1671198); also: nearly all actives have a fitted effect of over 50% in size
Details: P450-Glo CYP2C9 enzyme assay, luciferin luminescence; series mostly up to 115 µM; activity change, negative = inhibition: at the top concentration
Method in brief: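 P450-Glo proluciferin substrate with CYP2C9 enzyme; 10 min RT preincubation, then NADPH regeneration 1 h at 37C; luciferin detection reagent 20 min RT, luminescence in relative luminescence units.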
% is scaled to controls: 0 for no effect and ±100 for the full control effect; potency is read from the fitted curve at half-maximal effect.

Row | Structure (SMILES) | activity change, negative = inhibition | Potency
1 | Oc1c(I)cc(I)c2cccnc12 | -5.45% [at 53 µM] (inactive) | 
2 | CCCCCCCCC(CCCCCC)C(=O)O (stereo not drawn) |  | 25.2 µM (active)
3 | O=c1[nH]c2ccc(Cl)cc2o1 | -9.87% (inactive) | 
4 | CCOC(=O)c1ccc(C#Cc2ccc3c(c2)C(C)(C)CCS3)nc1 | -18.5% [at 53 µM] (inactive) | 
5 | C=CCc1ccccc1OCC(O)CNC(C)C (stereo not drawn) | -1.29% [at 53 µM] (inactive) | 
6 | CC(C)Nc1cccnc1N1CCN(C(=O)c2cc3cc(NS(C)(=O)=O)ccc3[nH]2)CC1 |  | 2.75 µM (active)
7 | Oc1ccc(Cl)c2cccnc12 | -7.72% [at 53 µM] (inactive) | 
8 | NC1[C@H]2CN(c3nc4c(cc3F)c(=O)c(C(=O)O)cn4-c3ccc(F)cc3F)C[C@@H]12 (stereo partly drawn) | -5.22% [at 53 µM] (inactive) | 
9 | CN1C(C(=O)Nc2ccccn2)=C(O)c2sccc2S1(=O)=O |  | 13.8 µM (active)
10 | CC1CC(C)C(=O)C1=O (stereo not drawn) | -19.7% (inactive) | 
11 | CC(=O)c1cc2ccccc2s1 | 13.3% [at 53 µM] (inactive) | 
12 | CC(CC1c2ccccc2CCc2ccccc21)CN(C)C (stereo not drawn) | -10.1% [at 53 µM] (inactive) | 
13 | Cc1cc2c(OCC(CNC(C)(C)C)OC(=O)c3ccccc3)cccc2[nH]1 (stereo not drawn) |  | 7.76 µM (active)
14 | CN1CCCN=C1COC(=O)C(O)(c1ccccc1)C1CCCCC1 (stereo not drawn) | 6.88% [at 53 µM] (inactive) | 
15 | OCCOCC#CCOCCO | -0.915% (inactive) | 
16 | c1ccc2c(c1)CCc1ccccc1N2 |  | 40.1 µM (active) and 13.8 µM (active)
17 | CC(C)(C)CC(=O)OCC(=O)[C@@]1(O)CC[C@H]2[C@@H]3CCC4=CC(=O)C=C[C@]4(C)[C@H]3[C@@H](O)C[C@@]21C |  | 15.5 µM (active)
18 | CC(=O)NC1(c2cccc(F)c2)CCN(CC[C@@]2(c3ccc(Cl)c(Cl)c3)CN(c3ccccc3)C(=O)CO2)CC1 |  | 8.96 µM (active)
19 | O=C(O)c1cccc(-c2noc(-c3ccccc3F)n2)c1 |  | 2.45 µM (active)

Row | Structure (SMILES) | activity change, negative = inhibition | Potency
20 | CCCCC(CC)COP(=O)(O)O (stereo not drawn) |  | 40.6 µM (active)
21 | N#CCc1ccc(Cl)cc1Cl | -18.6% (inactive) | 
22 | CCCCCCCCCCCCCCN(CCO)CCO |  | 31.7 µM (active)
23 | COC(=O)C1=C(C)NC(C)=C(C(=O)O[C@@H]2CCCN(Cc3ccccc3)C2)[C@@H]1c1cccc([N+](=O)[O-])c1 |  | 0.871 µM (active)
24 | C[C@@H](O[C@H]1OCCN(Cc2n[nH]c(=O)[nH]2)[C@H]1c1ccc(F)cc1)c1cc(C(F)(F)F)cc(C(F)(F)F)c1 |  | 13.8 µM (active)
25 | c1cc(N(CC2CO2)CC2CO2)ccc1Cc1ccc(N(CC2CO2)CC2CO2)cc1 (stereo not drawn) |  | 17.8 µM (active)
26 | NCCNCCO | -8.27% (inactive) | 
27 | CC(C)=CC(=O)C=C(C)C | -16.6% (inactive) | 
28 | CC(C)=CCC/C(C)=C/CC/C(C)=C/CCC(=O)OC/C=C(\C)CCC=C(C)C | -11% [at 53 µM] (inactive) | 
29 | O=[N+]([O-])c1ccc(O/N=C/c2cc(Br)c(O)c(Br)c2)c([N+](=O)[O-])c1 |  | 9.98 µM (active)
30 | O=c1cc(-c2ccccc2)oc2ccc3ccccc3c12 |  | 3.17 µM (active)
31 | CCCCN(CCN(CCCC)C(=O)N1CCOCC1)C(=O)N1CCOCC1 | 2.57% [at 53 µM] (inactive) | 
32 | O=C(/C=C/c1ccccc1)OCCc1ccccc1 |  | 25.2 µM (active)
33 | CC[C@]1(O)C[C@H]2CN(CCc3c([nH]c4ccccc34)[C@@](C(=O)OC)(c3cc4c(cc3OC)N(C=O)[C@H]3[C@@](O)(C(=O)OC)[C@H](OC(C)=O)[C@]5(CC)C=CCN6CC[C@]43[C@@H]65)C2)C1 | -7.08% [at 53 µM] (inactive) | 
34 | COc1ccc(OC(=O)N(CC(=O)O)Cc2ccc(OCCc3nc(-c4ccccc4)oc3C)cc2)cc1 |  | 13.8 µM (active)
35 | CCC(OCCCOC)OC(C)=O (stereo not drawn) | -14.1% (inactive) | 
36 | CCCCCC#CC(=O)OC |  | 63.3 µM (active)
37 | C[C@@H](O)[C@H]1C(=O)N2C(C(=O)O)=C([C@H]3CCCO3)S[C@H]12 | -5.43% [at 53 µM] (inactive) | 
38 | C=C1C[C@@]23CC[C@H]4[C@@](C)(CCC[C@@]4(C)C(=O)O[C@@H]4O[C@H](CO)[C@@H](O)[C@H](O)[C@H]4O)[C@@H]2CC[C@]1(O[C@@H]1O[C@H](CO)[C@@H](O)[C@H](O[C@@H]2O[C@H](CO)[C@@H](O)[C@H](O)[C@H]2O)[C@H]1O[C@@H]1O[C@H](CO)[C@@H](O)[C@H](O)[C@H]1O)C3 | 7.68% (inactive) | 
